Test results: PubChem BioAssay (EPA / NIEHS)
Inconclusive results are not listed. Activity calls are given as the source filed them. How the source made its calls: active means hit-call score of the fitted dose curve at least 0.9, where 1 is the maximum; inconclusive means response in the unintended direction; inactive means score below 0.9.

Target: Androgen receptor (Homo sapiens) (UniProt P10275)
Experiment: ATG_AR_TRANS: Attagene TRANS-FACTORIAL HepG2 Assay for human Androgen Receptor (AR) (AID 2282973)
Details: HepG2 Attagene TRANS-FACTORIAL AR reporter transcription
Outline: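 Readout is reporter transcript abundance, quantified by fluorescent RT-PCR products separated on capillary electrophoresis. Human HepG2 liver cells carried transiently transfected NR-Gal4 chimera plus GAL4-UAS reporter constructs and were dosed for 24 h; activity scored upward versus DMSO.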

Androgen receptor (Homo sapiens), sequence (P10275 whole entry, looked up): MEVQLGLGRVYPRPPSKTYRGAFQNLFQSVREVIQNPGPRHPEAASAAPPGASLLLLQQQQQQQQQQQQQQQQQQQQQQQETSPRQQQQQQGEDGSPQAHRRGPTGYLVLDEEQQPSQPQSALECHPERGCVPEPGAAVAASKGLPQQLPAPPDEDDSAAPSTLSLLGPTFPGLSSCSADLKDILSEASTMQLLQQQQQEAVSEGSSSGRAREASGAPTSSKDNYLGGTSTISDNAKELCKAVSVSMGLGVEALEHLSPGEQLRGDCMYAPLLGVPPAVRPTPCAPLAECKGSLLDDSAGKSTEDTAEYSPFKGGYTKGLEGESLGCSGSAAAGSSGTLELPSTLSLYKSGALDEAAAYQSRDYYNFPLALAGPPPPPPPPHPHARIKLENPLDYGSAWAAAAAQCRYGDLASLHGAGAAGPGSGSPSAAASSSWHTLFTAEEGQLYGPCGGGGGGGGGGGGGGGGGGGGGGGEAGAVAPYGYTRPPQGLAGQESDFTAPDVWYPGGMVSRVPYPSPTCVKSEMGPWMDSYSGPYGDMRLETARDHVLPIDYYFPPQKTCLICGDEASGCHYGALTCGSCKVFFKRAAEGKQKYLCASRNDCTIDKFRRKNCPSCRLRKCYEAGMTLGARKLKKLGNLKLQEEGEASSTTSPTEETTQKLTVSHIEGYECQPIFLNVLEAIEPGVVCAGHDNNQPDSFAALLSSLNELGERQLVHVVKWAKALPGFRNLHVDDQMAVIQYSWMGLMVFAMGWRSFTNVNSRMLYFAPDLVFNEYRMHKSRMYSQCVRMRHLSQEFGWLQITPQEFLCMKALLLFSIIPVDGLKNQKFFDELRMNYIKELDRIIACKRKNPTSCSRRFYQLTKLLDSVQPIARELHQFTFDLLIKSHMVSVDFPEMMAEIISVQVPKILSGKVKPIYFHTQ

SMILES | outcome
Oc1ccc(-c2ccccc2)c(Cl)c1 | inactive
CC(=O)OCc1ccccc1 | inactive
CCCC(=O)OCC(COC(=O)CCC)OC(=O)CCC | inactive
CCC(C)NC(N)=O (stereo not given) | inactive
[Co] | inactive
Cc1cc(=O)n(-c2ccccc2)n1C | inactive
O=C(Cl)C(F)(F)C(F)(F)C(F)(F)C(F)(F)C(F)(F)C(F)(F)C(F)(F)F | inactive
O=C1Cc2ccccc2N1c1c(Cl)cccc1Cl | inactive
C[Si](Cl)(Cl)CCC(F)(F)C(F)(F)C(F)(F)C(F)(F)C(F)(F)C(F)(F)F | inactive
CCOC(=O)OC(=O)OCC | inactive
CCc1cccc(CC)c1NC(=O)C(=O)O | inactive
COC(=O)c1ccc([N+](=O)[O-])cc1 | inactive
Clc1ccc2c(Cl)ccnc2c1 | inactive
CO[Si](C)(CCC(F)(F)C(F)(F)C(F)(F)C(F)(F)C(F)(F)C(F)(F)F)OC | inactive
CC=C(C)C(C)=O | inactive
CSc1nnc(C(C)(C)C)c(=O)[nH]1 | inactive
CCCC/C=C/C=C\C=O | inactive
C=CCOC(=O)/C=C\C(=O)OCC=C | inactive
O=C(c1ccccc1)c1ccccc1 | inactive
CC(C)c1ccc2cc(C(C)C)ccc2c1 | inactive

SMILES | outcome
OCC(F)(F)C(F)(F)C(F)(F)C(F)(F)C(F)(F)C(F)F | inactive
NCCNc1cccc2ccccc12 | inactive
CC(=O)OC1CCCCC1 | inactive
CC1CCC(CO)CC1 (stereo not given) | inactive
CC1COCc2cc3c(cc21)C(C)(C)C(C)C3(C)C (stereo not given) | inactive
CCCCCCOC(=O)c1ccc(O)cc1 | inactive
CCc1ccc(C)nc1 | inactive
CC(=O)C=O | inactive
O=C(F)C(F)(F)C(F)(F)C(F)(F)C(F)F | inactive
CC1CCC(C(=O)O)CC1 (stereo not given) | inactive
COC(F)(F)C(F)(C(F)(F)F)C(F)(F)F | inactive
CCCCCCCCCC[N+](C)(C)[O-] | inactive
O=C1OC(=O)c2cc(Oc3ccc4c(c3)C(=O)OC4=O)ccc21 | inactive
Cc1ccc2ccc3ccc(C)cc3c2c1 | inactive
Clc1sc(Cl)c(Cl)c1Cl | inactive
CC1=CP(=O)(c2ccccc2)CC1 (stereo not given) | inactive
CC1=CC2C3C=CC(C3)C2C1C (stereo not given) | inactive
OCc1cccc(Oc2ccccc2)c1 | inactive
O=C(O)CCC(F)(F)C(F)(F)C(F)(F)C(F)(F)C(F)(F)C(F)(F)C(F)(F)F | inactive
O=C(CC(=O)C(F)(F)C(F)(F)F)C(F)(F)F | inactive
